Tests used:
Test in all cases: HT-SELEX; 20 mM HEPES pH 7, 140 mM KCl, 5 mM NaCl, 1 mM K2HPO4, 2 mM MgSO4, 100 uM EGTA, ZnSO4, 0.1% Tween20; room temperature, 1 h; high values mean tight binding
Details in all cases: protein: ivt; tags: eGFP (N-terminal); dsDNA, one strand shown
ZNF721 full-length = ZNF721 full-length (Homo sapiens, UniProt Q8TF20-2 1-923)
Outline: (§1)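 Full-length or DNA-binding-domain forms of a tagged transcription factor were produced in HEK293 lysate or cell-free extract and immobilised on beads. Incubation with a randomized 40-base DNA library ran for 1 h at room temperature in HEPES/KCl low-stringency buffer with Tween20, after which bound DNA was washed, heat-eluted, PCR-amplified over successive cycles and Illumina-sequenced. Binding strength is given as the relative k-mer count in selected reads, higher for tighter binding.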

ZNF721 DBD1 = ZNF721 DBD1 (Homo sapiens, UniProt Q8TF20-2 29-461)
Chain of ZNF721 DBD1 (Q8TF20 17-449): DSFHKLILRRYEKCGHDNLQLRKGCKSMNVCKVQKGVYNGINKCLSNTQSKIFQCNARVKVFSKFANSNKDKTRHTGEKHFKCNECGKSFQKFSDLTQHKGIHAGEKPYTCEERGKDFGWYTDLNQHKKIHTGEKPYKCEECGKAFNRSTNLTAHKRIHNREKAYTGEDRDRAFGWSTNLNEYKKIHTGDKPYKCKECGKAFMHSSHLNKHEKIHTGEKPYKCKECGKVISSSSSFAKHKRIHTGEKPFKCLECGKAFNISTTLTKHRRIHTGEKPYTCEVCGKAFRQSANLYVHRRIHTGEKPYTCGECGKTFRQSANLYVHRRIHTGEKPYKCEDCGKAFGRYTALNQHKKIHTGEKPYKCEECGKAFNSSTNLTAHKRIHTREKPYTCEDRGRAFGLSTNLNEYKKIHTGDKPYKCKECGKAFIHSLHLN
Outline: as §1

ZNF721 DBD2 = ZNF721 DBD2 (Homo sapiens, UniProt Q8TF20-2 395-923)
Chain of ZNF721 DBD2 (Q8TF20 383-911): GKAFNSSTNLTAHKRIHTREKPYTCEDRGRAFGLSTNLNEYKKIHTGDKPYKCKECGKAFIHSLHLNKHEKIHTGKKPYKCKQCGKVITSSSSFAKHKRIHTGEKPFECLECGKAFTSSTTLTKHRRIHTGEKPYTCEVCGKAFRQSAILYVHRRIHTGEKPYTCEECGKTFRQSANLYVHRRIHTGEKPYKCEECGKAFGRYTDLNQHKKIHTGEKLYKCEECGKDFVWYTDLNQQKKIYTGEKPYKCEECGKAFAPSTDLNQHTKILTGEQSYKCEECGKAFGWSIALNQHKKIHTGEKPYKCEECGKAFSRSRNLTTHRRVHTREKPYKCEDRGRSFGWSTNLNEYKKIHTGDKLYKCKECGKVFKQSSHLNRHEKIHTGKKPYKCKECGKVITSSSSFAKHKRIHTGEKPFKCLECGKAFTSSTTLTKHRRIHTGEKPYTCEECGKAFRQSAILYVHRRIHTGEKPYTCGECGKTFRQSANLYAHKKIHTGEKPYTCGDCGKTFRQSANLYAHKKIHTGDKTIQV
Outline: as §1

Chain of ZNF721 full-length (Q8TF20 other isoform, or with tags, fused parts or gaps): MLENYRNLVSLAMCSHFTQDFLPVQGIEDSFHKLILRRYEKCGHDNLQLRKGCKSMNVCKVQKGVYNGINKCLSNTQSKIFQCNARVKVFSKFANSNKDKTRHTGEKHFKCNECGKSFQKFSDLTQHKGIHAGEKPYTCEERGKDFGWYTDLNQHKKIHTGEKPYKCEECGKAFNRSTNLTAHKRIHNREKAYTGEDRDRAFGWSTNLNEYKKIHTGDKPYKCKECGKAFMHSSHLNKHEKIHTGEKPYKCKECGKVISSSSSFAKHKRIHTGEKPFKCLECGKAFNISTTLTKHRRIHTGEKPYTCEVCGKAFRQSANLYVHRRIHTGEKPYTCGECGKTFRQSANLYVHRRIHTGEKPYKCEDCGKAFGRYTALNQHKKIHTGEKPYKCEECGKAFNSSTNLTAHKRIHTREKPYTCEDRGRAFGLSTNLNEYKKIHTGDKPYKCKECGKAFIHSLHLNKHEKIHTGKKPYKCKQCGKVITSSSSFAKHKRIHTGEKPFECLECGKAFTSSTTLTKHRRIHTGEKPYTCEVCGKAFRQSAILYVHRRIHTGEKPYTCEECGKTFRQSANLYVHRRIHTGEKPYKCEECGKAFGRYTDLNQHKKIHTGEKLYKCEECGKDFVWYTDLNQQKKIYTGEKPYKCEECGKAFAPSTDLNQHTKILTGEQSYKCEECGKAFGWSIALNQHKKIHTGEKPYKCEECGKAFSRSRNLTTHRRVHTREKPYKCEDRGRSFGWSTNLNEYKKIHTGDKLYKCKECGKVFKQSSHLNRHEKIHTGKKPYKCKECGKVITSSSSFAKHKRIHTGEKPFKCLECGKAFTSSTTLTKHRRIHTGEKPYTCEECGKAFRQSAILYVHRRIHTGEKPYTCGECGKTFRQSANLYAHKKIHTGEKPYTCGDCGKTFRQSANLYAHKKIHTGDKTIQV

Row | Sequence | binding signal (ZNF721 full-length) [relative 10-mer count] | binding signal (ZNF721 DBD1) [relative 10-mer count] | binding signal (ZNF721 DBD2) [relative 10-mer count]
1 | CGAAAAAAAG | 0.159 | 0.0289 | 0.0578
2 | GAAGCTATAC | 0.107 | 0.143 | 
3 | ATGAAGTGTA | 0.376 | 0.432 | 
4 | AAGAAGCTAT | 0.144 | 0.16 | 
5 | AAGCTATACC | 0.227 | 0.155 | 
6 | CTTCATACCA | 0.116 | 0.165 | 
7 | CGGTATGAAG | 0.108 | 0.15 | 
8 | ATGTATGAAG | 0.263 | 0.279 | 
9 | AACCCACCCC | 0.143 | 0.00596 | 
10 | CGCCGCCCCC | 0.138 | 0.00518 | 
11 | ACTTCATACC | 0.377 | 0.502 | 
12 | ATACACTTCA | 0.245 | 0.223 | 
13 | CTTCATACCC | 0.221 | 0.363 | 
14 | AGCTTCATAC | 0.196 | 0.296 | 
15 | AAAAGCTATA | 0.177 | 0.0882 | 
16 | AACCCCCACC | 0.108 | 0.00495 | 
17 | CCCCGACCCC | 0.24 | 0.00789 | 
18 | ACTTCATACT | 0.154 | 0.27 | 
19 | CCCCTGCCCC | 0.217 | 0.00734 | 
20 | CCCGCCCGCC | 0.128 | 0.0044 | 
21 | CCCGCACCCC | 0.193 | 0.00784 | 
22 | ACACCCCACC | 0.13 | 0.00413 | 0.00204
23 | GAAGTGTATC | 0.279 | 0.247 | 
24 | ACTTCATACA | 0.358 | 0.393 | 

Row | Sequence | binding signal (ZNF721 full-length) [relative 10-mer count] | binding signal (ZNF721 DBD1) [relative 10-mer count] | binding signal (ZNF721 DBD2) [relative 10-mer count]
25 | CTCCGCCCCC | 0.11 | 0.00537 | 
26 | CCCGCTCCCC | 0.13 | 0.00527 | 
27 | CCCCCCACAC | 0.17 | 0.00656 | 0.00671
28 | CCCAGCCCCC | 0.163 | 0.00518 | 
29 | CCCCCGGCCC | 0.102 | 0.00394 | 
30 | GCTTCATACC | 0.229 | 0.354 | 
31 | CCAGCCCCCC | 0.131 | 0.00316 | 
32 | AGGTATGAAG | 0.192 | 0.217 | 
33 | CGCCCCCCCC | 0.171 | 0.00527 | 
34 | AAAGCTATAC | 0.183 | 0.0924 | 
35 | CCCCGGCCCC | 0.12 | 0.00358 | 
36 | CCCCCCCCCC | 0.116 | 0.00358 | 
37 | CAGCGTTACC | 0.138 | 0.00147 | 0.297
38 | AGTATGAAGC | 0.167 | 0.232 | 
39 | ACCCGCCCCC | 0.153 | 0.005 | 
40 | AGCTTCTTTC | 0.151 | 0.125 | 
41 | AAAAAAAAGG | 0.175 | 0.00477 | 0.12
42 | CCCCCGCTCC | 0.103 | 0.0033 | 0.00144
43 | GGGGGCGGGA | 0.119 | 0.00537 | 0.00144
44 | CGCCCCCACC | 0.19 | 0.00945 | 0.00515
45 | CGTCCCCCAC | 0.104 | 0.00468 | 0.00407
46 | CCTCCCCTCC | 0.155 | 0.00812 | 0.0132
47 | CCCCACGCCC | 0.235 | 0.00853 | 0.00395
48 | CCCCCCGCCG | 0.104 | 0.00303 | 0.0024

Row | Sequence | binding signal (ZNF721 full-length) [relative 10-mer count] | binding signal (ZNF721 DBD1) [relative 10-mer count] | binding signal (ZNF721 DBD2) [relative 10-mer count]
49 | GCATACCCTA | 0.202 | 0.0231 | 0.217
50 | GCTTTTTTCC | 0.267 | 0.0895 | 0.0308
51 | CGCTTCATAC | 0.265 | 0.363 | 0.0012
52 | CCCACCCCAG | 0.114 | 0.00321 | 0.00156
53 | CCCCATCCCC | 0.231 | 0.0083 | 0.0036
54 | CCACCAACCC | 0.156 | 0.0067 | 0.00491
55 | CCACCACCCG | 0.131 | 0.00564 | 0.00467
56 | CCTCCCCCAC | 0.216 | 0.01 | 0.00767
57 | CTCCCTCCCC | 0.143 | 0.00927 | 0.00312
58 | CCGCCTCCCC | 0.155 | 0.00798 | 0.00204
59 | CCCCCTGCCC | 0.154 | 0.00628 | 0.00192
60 | ACCCTCCCCA | 0.105 | 0.00509 | 0.00515
61 | GCCACCCACC | 0.147 | 0.00605 | 0.00312
62 | CCCTCACCAC | 0.104 | 0.00482 | 0.00587
63 | CCCCGACCAC | 0.111 | 0.00422 | 0.00395
64 | CGCACCCCCC | 0.118 | 0.00463 | 0.00276
65 | CACCACCCCG | 0.135 | 0.00518 | 0.00312
66 | AAAGCAGCAC | 0.125 | 0.00583 | 0.126
67 | CACCCCACCA | 0.182 | 0.00725 | 0.00587
68 | ACACCACCCC | 0.128 | 0.00394 | 0.00276
69 | ACCCCCCACC | 0.257 | 0.0107 | 0.00491
70 | CCCCACCCAC | 0.337 | 0.0124 | 0.00587
71 | CCCCACCTCC | 0.24 | 0.0128 | 0.00575
72 | GGGGGGGGGA | 0.116 | 0.00486 | 0.00192

Row | Sequence | binding signal (ZNF721 full-length) [relative 10-mer count] | binding signal (ZNF721 DBD1) [relative 10-mer count] | binding signal (ZNF721 DBD2) [relative 10-mer count]
73 | AAAAAGGCAT | 0.188 | 0.00266 | 0.155
74 | AGCATCCCCA | 0.136 | 0.0121 | 0.0674
75 | CCCCGCCCCG | 0.144 | 0.00486 | 0.00348
76 | CCCCTCCCCA | 0.188 | 0.00734 | 0.00455
77 | CCCCCCCAAC | 0.155 | 0.0044 | 0.00791
78 | CGACCCACCC | 0.126 | 0.00477 | 0.00324
79 | AGCGTCTCCT | 0.109 | 0.0353 | 0.194
80 | CCTCCGCCCC | 0.161 | 0.00789 | 0.003
81 | AAAAAAGAAG | 0.101 | 0.0198 | 0.0207
82 | CCACCCAGCC | 0.102 | 0.00294 | 0.00264
83 | GCTTCTTTCC | 0.103 | 0.0866 | 0.00156
84 | AAAGCAGCGT | 0.371 | 0.00115 | 0.512
85 | GGGTGGGGGA | 0.208 | 0.00885 | 0.00443
86 | CCCCGCCTCC | 0.175 | 0.00738 | 0.00216
87 | CCTCCCACCA | 0.115 | 0.00784 | 0.00491
88 | CCCCCGCCCC | 0.312 | 0.0117 | 0.00372
89 | AAAGCAGCAT | 0.31 | 0.00202 | 0.366
90 | CCCTCCCACC | 0.265 | 0.0161 | 0.00755
91 | CCCCAACCAC | 0.156 | 0.00665 | 0.00515
92 | CCGCCCGCCC | 0.136 | 0.00495 | 0.00192
93 | CTGCCCACCC | 0.102 | 0.00394 | 0.00216
94 | AAGGCATACC | 0.13 | 0.00183 | 0.114
95 | CCCACCGCCC | 0.319 | 0.0135 | 0.00551
96 | AAGCATACCC | 0.253 | 0.076 | 0.0243

Row | Sequence | binding signal (ZNF721 full-length) [relative 10-mer count] | binding signal (ZNF721 DBD1) [relative 10-mer count] | binding signal (ZNF721 DBD2) [relative 10-mer count]
97 | CCACCCCGCC | 0.263 | 0.00894 | 0.00503
98 | AAAAAGAAGC | 0.126 | 0.0301 | 0.0126
99 | CCCCCTCGCC | 0.123 | 0.0061 | 0.00288
100 | AGGGGCGGGG | 0.125 | 0.0044 | 0.00168
101 | AGGTGGTGGG | 0.113 | 0.00601 | 0.00587
102 | CCCACCCCAC | 0.354 | 0.0155 | 0.00863
103 | CACCACCACC | 0.19 | 0.0072 | 0.0109
104 | CACCCCCCCC | 0.217 | 0.00789 | 0.00384
105 | AGGTGGGGTG | 0.114 | 0.00532 | 0.00288
106 | AGGGTTTCCA | 0.106 | 0.00128 | 0.201
107 | CACCCCCCCA | 0.16 | 0.00716 | 0.00443
108 | CACCCCGACC | 0.113 | 0.00335 | 0.00216
109 | AGCATGACCA | 0.152 | 0.00431 | 0.236
110 | CCGACCCCCC | 0.153 | 0.00541 | 0.00108
111 | CCCAACCCCC | 0.208 | 0.00789 | 0.00168
112 | ACCACCCCCC | 0.211 | 0.00771 | 0.00288
113 | CCCACCGACC | 0.127 | 0.00394 | 0.00455
114 | CCCCCCCGCC | 0.204 | 0.00706 | 0.00276
115 | CCACCACACC | 0.148 | 0.00537 | 0.00587
116 | CCCACCCTCC | 0.252 | 0.0121 | 0.0115
117 | AGGGGGGCGG | 0.108 | 0.00417 | 0.0012
118 | GCTTTTTTCA | 0.21 | 0.076 | 0.0334
119 | CCCACCCAGC | 0.106 | 0.00307 | 0.003
120 | GCCCACCCCA | 0.142 | 0.00505 | 0.00971

— PMC13541613, “GHT-SELEX demonstrates unexpectedly high intrinsic sequence specificity and complex DNA binding of many human transcription factors”
